Hit rate of the full screen: of about 390,000 compounds, about 17,000 (4.4%) were called active. Another 8% or so got no clear call; they are omitted. Many of the other results were omitted from the sample, so actives are more common in it than they were. Unmarked numbers belong to inactive results. The call rests on the fitted dose curve; in most records, active means well fitted inhibition curve with a large enough effect; inconclusive means small, poorly fitted or top-dose-only effect; inactive means no such curve, though single readings can be large or run the other way.
On the % scale 0 is the no-effect control and ±100 the full control effect; potency means the concentration at half of the fitted maximal effect.

The target in the experiment is Lysine-specific demethylase 4A (Homo sapiens) (UniProt O75164). Description: qHTS Assay for Inhibitors of JMJD2A-Tudor Domain. Further: nearly all actives have a fitted effect of over 50% in size. The following applies: AlphaScreen JMJD2A-Tudor / H3K4me3 peptide binding; series mostly up to 114 µM; activity change, negative = inhibition: at the top concentration. (In general: Quantitative high-throughput screening tests each substance at several concentrations.)
Sequence of Lysine-specific demethylase 4A (Homo sapiens) (O75164 whole entry, looked up, the tested form may be a part): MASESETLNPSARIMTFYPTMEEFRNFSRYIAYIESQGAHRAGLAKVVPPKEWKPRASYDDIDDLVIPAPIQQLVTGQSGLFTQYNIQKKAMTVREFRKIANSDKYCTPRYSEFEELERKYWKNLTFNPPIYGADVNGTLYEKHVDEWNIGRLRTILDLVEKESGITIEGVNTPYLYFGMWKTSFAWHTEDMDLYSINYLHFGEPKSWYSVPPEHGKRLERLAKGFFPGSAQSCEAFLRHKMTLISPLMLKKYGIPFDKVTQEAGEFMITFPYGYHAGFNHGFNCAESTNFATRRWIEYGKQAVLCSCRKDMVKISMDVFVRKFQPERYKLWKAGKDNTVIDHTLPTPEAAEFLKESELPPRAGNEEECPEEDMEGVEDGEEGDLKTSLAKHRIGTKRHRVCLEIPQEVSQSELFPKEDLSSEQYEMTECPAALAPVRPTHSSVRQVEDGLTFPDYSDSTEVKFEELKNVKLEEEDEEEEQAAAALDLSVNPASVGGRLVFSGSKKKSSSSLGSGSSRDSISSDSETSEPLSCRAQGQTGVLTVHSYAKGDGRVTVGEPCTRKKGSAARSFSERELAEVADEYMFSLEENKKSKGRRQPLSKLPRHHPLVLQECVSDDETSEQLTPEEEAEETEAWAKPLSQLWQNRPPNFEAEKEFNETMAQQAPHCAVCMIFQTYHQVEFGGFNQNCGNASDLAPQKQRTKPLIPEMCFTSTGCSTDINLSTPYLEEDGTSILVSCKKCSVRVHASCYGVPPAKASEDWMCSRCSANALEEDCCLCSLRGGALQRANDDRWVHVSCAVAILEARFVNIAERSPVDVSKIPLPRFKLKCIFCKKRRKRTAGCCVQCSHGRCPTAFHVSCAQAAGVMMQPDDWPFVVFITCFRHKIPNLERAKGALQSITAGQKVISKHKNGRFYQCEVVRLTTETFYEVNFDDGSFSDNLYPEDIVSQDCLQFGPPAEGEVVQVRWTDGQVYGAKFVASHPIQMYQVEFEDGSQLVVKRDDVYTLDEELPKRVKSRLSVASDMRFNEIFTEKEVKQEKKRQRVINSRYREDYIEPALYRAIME
As for `COC(=O)Cc1cc(=O)oc2c(C)c(O)ccc12`, the “activity change, negative = inhibition” value is -6.41%. The same measure, in the same setting: the result for `Cc1ccc(C(=O)CC2(O)C(=O)N(CCc3ccccc3)c3ccc(Br)cc32)cc1` (centres undefined) reads -25.3%; that for `O=C(CCCOc1ccccc1)NCc1ccco1`, -7.14%. For the compound `Cc1ccc2oc(=O)c3cnn(CC(=O)NCc4ccccc4Cl)c3c2c1`, the “activity change, negative = inhibition” value was -22.5%. Take `COc1ccc(-c2cc(=O)c3c(O)cc(O[C@@H]4O[C@H](CO[C@@H]5O[C@@H](C)[C@H](O)[C@@H](O)[C@H]5O)[C@@H](O)[C@H](O)[C@H]4O)cc3o2)cc1O`: the Potency was 20 µM (active). `COc1cccc(-c2n[nH]c3c2C(c2cccc(O)c2)N(C)C3=O)c1` (centres undefined): the “activity change, negative = inhibition” value was -29.2%. With `COc1ccccc1-n1ccnc(SCC(=O)NC2CCCCC2)c1=O`, the Potency is 35.5 µM (active). Take `CCOc1ccc(NCCC(=O)c2ccc3c(c2)OCO3)cc1`: the Potency was 39.8 µM (active). Turning to `COc1cccc(/C=N\NC(=O)C2=NNC(=O)C2C)c1O` (centres undefined), the Potency was 56.2 µM (active).

On to `O=C(CN1c2ccccc2S(=O)(=O)c2ccccc21)Nc1cccc(C(F)(F)F)c1`, for which the “activity change, negative = inhibition” value was -25.7%. For the compound `CC(=O)Nc1ccc(NC(=O)CCCc2nc(-c3ccc(C(C)(C)C)cc3)no2)cc1`, the “activity change, negative = inhibition” value was -15.6%.

Consider `CC1CCC2(CC1)N=C(c1ccccc1)C(=O)N2CC(=O)Nc1ccc(F)c(Cl)c1` (centres undefined), for which the “activity change, negative = inhibition” value was -12.8%. Same read-out and setting: the result for `CC(C)C[C@H](NC(=O)N1CC(=O)Nc2ccccc21)C(=O)N[C@H](Cc1ccccc1)C(=O)O` reads -19%; that for `CCOc1ccc(Nc2c(S(=O)(=O)c3ccccc3)cnc3ccccc23)cc1`, -23.3%; that for `CC1CCN(CC(O)COc2ccc(C(=O)c3ccccc3)cc2)CC1` (centres undefined), -12.1%. Still for that read-out and setting: next, `COc1cccc(-n2ccn(CC(=O)NCc3ccc(C)cc3)c(=O)c2=O)c1`: -11.2%.

On to `COc1cc(C2C(C(=O)c3cccs3)=C(O)C(=O)N2CCN2CCOCC2)ccc1OCCC(C)C` (centres undefined), for which the “activity change, negative = inhibition” value is -16.8%.

Regarding `O=c1cc2nc(-c3ccccc3)nc(SCCOc3ccc(Cl)cc3)n2[nH]1`, the Potency was 56.2 µM (active). As for `CC1CCCN(Cc2c(O)ccc3c(=O)c(Oc4ccc(C(C)(C)C)cc4)c(C(F)(F)F)oc23)C1` (centres undefined), the “activity change, negative = inhibition” value is -1.38%. With `COc1ccc(CCNc2ncnc3onc(-c4ccc(Cl)cc4)c23)c(OC)c1`, the “activity change, negative = inhibition” value is 3.24%. Regarding `O=S(=O)(c1cccs1)N1CCN(CCOc2ccccc2)CC1`, the “activity change, negative = inhibition” value is -7.9%. As for `COc1ccc(NC(=O)COCc2cc(-c3ccco3)on2)cc1`, the “activity change, negative = inhibition” value is 0.321%. On to `CCOC(=O)C1CCCN(C(=O)Cn2ncc3c(=O)oc4ccc(C)cc4c32)C1` (centres undefined), for which the “activity change, negative = inhibition” value was -15.3%. On the same count and under the same terms, the result for `N#CN1CCC(NS(=O)(=O)c2cccc(F)c2)C1` (centres undefined) reads -4.11%; that for `O=C(CC1Sc2ccccc2NC1=O)NNc1ccc(Cl)c(Cl)c1` (centres undefined), -9.09%. Still for that read-out and setting: next, `COc1cc(OC)c(NC(=O)c2cnc(N3CCCC3)nc2C)cc1Cl`: 5.63%; `Cc1nc2ccc(S(=O)(=O)NC(C(=O)NCc3ccccc3Cl)C(C)C)cc2s1` (centres undefined): -16.2%. `Cc1ccccc1NC(=O)Cn1c(=O)n(CC2CCC(C(=O)NCCc3ccccc3)CC2)c(=O)c2ccccc21` (centres undefined): the “activity change, negative = inhibition” value was 0.343%.

Consider `COc1cc(C(=O)NCC(c2ccc(Cl)cc2)N2CCOCC2)cc(OC)c1OC` (centres undefined), for which the “activity change, negative = inhibition” value was 1.32%. The same measure, in the same setting: next, `Cc1nc2ccccn2c(=O)c1NC(=O)c1c(F)cccc1F`: -10.1%; `COc1ccc(CCNC(=O)CCCCn2c(=O)c3ccccc3n(Cc3ccccc3)c2=O)cc1OC`: -5.46%. The same measure, in the same setting: next, `CCOC(=O)COc1nc(C)cc(C(F)(F)F)c1C#N`: -18.1%.

As to `COc1cc2c(cc1OC)C(c1ccccc1Br)NC(=O)C2` (centres undefined), the “activity change, negative = inhibition” value was -15.7%. Take `COc1ccc(C)cc1Nc1nc(C)nc2c1oc1ccccc12`: the Potency is 17.8 µM (active).

As to `Cc1nc2ccc(S(=O)(=O)N(CC(=O)Nc3ccc(F)cc3)Cc3ccccc3)cc2s1`, the “activity change, negative = inhibition” value is -6.33%. Same read-out and setting: the result for `O=c1/c(=C/c2ccc(CNS(=O)(=O)c3ccccc3)o2)sc2n1CCN=2` reads -24.9%. For `c1ccc2c(CNn3cnnc3)cccc2c1`, the “activity change, negative = inhibition” value is 0% [at 11.4 µM].

Take `Brc1ccccc1CN1CCC(Cc2ccccc2)CC1`: the Potency was 0.794 µM (active).

`COc1ccc(NC(=O)Cn2c(=O)n(Cc3ccc(C(=O)NCc4ccccc4Cl)cc3)c(=O)c3ccccc32)cc1`: the “activity change, negative = inhibition” value was -7.88%. For `C[n+]1ccc(C(=O)NCc2ccccc2)cc1`, the “activity change, negative = inhibition” value was 7.97%. On the same count and under the same terms, the result for `CCc1ccc(NC(=O)CCCc2nnc3n(CCCOC)c(=O)c4sccc4n23)cc1` reads -16.5%; that for `COc1ccc(C(=O)Nc2onc3c2CCCC3)cc1`, -17.7%. On the same count and under the same terms, the result for `O=[N+]([O-])c1cc(-c2nc(-c3ccccc3)no2)ccc1NCc1ccco1` reads -32.1%; that for `Cc1nc(N2CCOCC2)c2c(C(=O)NCc3cccc(Cl)c3)c(C)oc2n1`, 6.15%; that for `Cc1nc2nc(SCC(=O)N(Cc3ccccc3)C(C)C)nn2c(C)c1Cc1ccccc1Cl`, -9.9%.

Take `O=S(=O)(NCCS(=O)(=O)N1CCN(c2ccccc2)CC1)c1ccc(Cl)cc1`: the “activity change, negative = inhibition” value is -10.5%. For the compound `CC(C)c1ccc(Cn2c(COc3ccccc3)nc3ccccc32)cc1`, the “activity change, negative = inhibition” value is 38.1%.

For the compound `CN1C(=O)/C(=C/c2ccco2)SC1=Nc1cccc(C(=O)O)c1`, the Potency was 79.4 µM (active). For the compound `Cc1cccc(NC(=O)CN(c2ccc(C(C)C)cc2)S(=O)(=O)c2c(C)nn(C)c2C)c1C`, the “activity change, negative = inhibition” value was -11.3%. For `O=C(C1CC(=O)N(C2CCCCC2)C1)N1CCN(c2ccccc2)CC1` (centres undefined), the “activity change, negative = inhibition” value was -33.1%. Consider `Cc1ccc(NC(=S)N(Cc2ccco2)C(C)c2cccs2)cc1` (centres undefined), for which the “activity change, negative = inhibition” value was -7.04%. Turning to `COc1ccc(OC)c(Nc2nc(-c3ccc(O)c(O)c3)cs2)c1`, the Potency was 10 µM (active).

For `CCc1ccc(-n2nnc(-c3nc(-c4ccccc4)no3)c2C)cc1`, the “activity change, negative = inhibition” value was -5.52%. On the same count and under the same terms, the result for `Cc1ccc(NC2=C(c3ccc(C(F)(F)F)cc3)C(=O)c3ccccc32)cc1F` reads -21.9%.

As for `O=C(NCCCc1ccccc1)C(=O)NCC1OCCN1S(=O)(=O)c1ccccc1` (centres undefined), the “activity change, negative = inhibition” value was -7.53%. In the case of `C=CCn1c(-c2ccccc2OCC)n[nH]c1=S`, the Potency was 4.47 µM (active). Turning to `S=c1c2[nH]cnc2ncn1CCSc1ncnc2nc[nH]c12`, the Potency was 12.6 µM (active). On to `CCOc1cc(-c2nnc(SCC(=O)NC3CCCC3)nc2-c2ccc(OC)c(OCC)c2)ccc1OC`, for which the “activity change, negative = inhibition” value is -17.3%. Still for that read-out and setting: next, `CCN(Cc1ccccc1)S(=O)(=O)c1ccc2c(c1)CCCN2C(C)=O`: -0.968%. Same read-out and setting: next, `COc1ccc2c(c1OC)C(=O)N(c1ccc(O)cc1)C2`: 0%; `CCOc1ccc(CNC(=O)CCc2c(C)nn(-c3ccc(N4CCCCC4)nn3)c2C)cc1`: -24%; `CCCCN(C(=O)C1CCC1)c1c(N)n(Cc2ccccc2)c(=O)[nH]c1=O`: -4.03%.

Consider `Cc1ccc2cccc(O)c2[n+]1[O-]`, for which the Potency was 10 µM (active). For `COc1cc(C2/C(=C(\O)c3ccc4c(c3)CC(C)O4)C(=O)C(=O)N2c2nnc(C)s2)cc(OC)c1OC` (centres undefined), the Potency was 44.7 µM (active). For the compound `O=C(CSc1nccn1-c1ccc(F)cc1)Nc1cccc2ccccc12`, the Potency was 28.2 µM (active). For `CCc1ccc2c(c1)C1(NN=C(c3ccccc3)S1)C(=O)N2` (centres undefined), the Potency was 56.2 µM (active). With `COc1ccc(N2CCN(S(=O)(=O)CCNC(=O)C(c3ccccc3)c3ccccc3)CC2)cc1`, the “activity change, negative = inhibition” value was -14.1%. Consider `COCCNC(=O)c1ccc2c(c1)N(Cc1cccc(Cl)c1)C(=O)c1ccccc1S2(=O)=O`, for which the “activity change, negative = inhibition” value is -12.5%.

For `O=C(Nc1ccc(S(=O)(=O)N2CCC(c3nc4ccccc4s3)CC2)cc1)c1ccccc1F`, the “activity change, negative = inhibition” value was 1.99%. Still for that read-out and setting: next, `O=C(Nc1ccc(Br)cc1)c1ccc(Br)c(S(=O)(=O)NCc2ccccc2)c1`: -16.7%. As for `Cc1cc([N+](=O)[O-])c(NC2CCCCC2)c([N+](=O)[O-])c1`, the Potency is 25.1 µM (active). With `CCN(C(=O)CSc1ncn[nH]1)c1cccc2ccccc12`, the Potency is 3.16 µM (active).

With `Cc1ccc(CN2CCC(CNC(=O)c3cnn(-c4ccccc4Cl)c3C3CCN(C(=O)OC(C)(C)C)CC3)CC2)cc1`, the “activity change, negative = inhibition” value was -31.4%. Same read-out and setting: next, `CCN(CC)CCNC(=O)Cn1cnc2sc(C)c(S(=O)(=O)N3CCOCC3)c2c1=O`: -3.57%. The same measure, in the same setting: next, `Cn1c(CC(=O)Nc2ccccc2)nnc1SCC(=O)c1ccccc1`: -9.68%; `O=C(CSc1cn(CC(=O)N2CCOCC2)c2ccccc12)Nc1ccccc1`: -5.13%; `COC(=O)c1scc(-c2ccccc2)c1S(=O)(=O)Nc1ccccc1`: -4.81%. Same read-out and setting: the result for `CCc1c(Nc2ccccc2C)nc(N)[nH]c1=O` reads -16.6%. As for `COc1ccccc1CNCc1ccc(C(=O)O)s1`, the “activity change, negative = inhibition” value was -5.03%. On the same count and under the same terms, next, `Cc1ccc(-n2c(=O)c3cccnc3n2CC(=O)Nc2ccccc2C(F)(F)F)cc1C`: 23.7%. On to `COc1ccc(CCNC(=O)c2cc(=O)c3c(C)cc(C)cc3o2)cc1OC`, for which the “activity change, negative = inhibition” value was -22.9%. On the same count and under the same terms, next, `CCN(CCCNC(=O)c1c(C)oc2ncn(CC(C)C)c(=O)c12)Cc1ccccc1`: -0.647%. Turning to `Cc1ccccc1CNC(=O)CCCn1nc(C)c2sc3ccccc3c2c1=O`, the “activity change, negative = inhibition” value is -6.62%. Same read-out and setting: next, `COc1ccccc1CNC(=O)Cn1nc(C)c2nn(-c3ccc(Cl)cc3)c(C)c2c1=O`: -14.6%.

With `COc1cccc(OC)c1C(=O)N1CCN(Cc2cccnc2)CC1`, the Potency is 5.01 µM (active).

In the case of `COc1cccc2c(O)cc(=O)n(C)c12`, the “activity change, negative = inhibition” value is -1.39%. Consider `COc1cc(N2CCCC2)c(OC)cc1/C=C(/C#N)c1cccc(Br)c1`, for which the Potency is 17.8 µM (active). For `CCn1c(CNS(=O)(=O)c2ccc(Cl)cc2)n[nH]c1=S`, the Potency was 10 µM (active). `COc1cc(OC)c(NC(=O)c2cc(S(=O)(=O)N3CCCC3)cn2C)cc1Cl`: the “activity change, negative = inhibition” value was -13.5%. Regarding `CS(=O)(=O)c1ccc2c(c1)SC1=NC(=O)/C(=C/c3ccco3)C(=N)N12`, the “activity change, negative = inhibition” value is -34%. Still for that read-out and setting: next, `S=c1nc2ccccc2c2nc(-c3cccnc3)[nH]n12`: -17.6% [at 11.4 µM].

On to `OCc1cnc(SCc2ccc(F)cc2)n1Cc1ccc(F)cc1`, for which the “activity change, negative = inhibition” value is -28.4%. Still for that read-out and setting: the result for `Cc1nn(CC(=O)Nc2ccc3c(c2)OCO3)c(C)c1[N+](=O)[O-]` reads -12.4%. Turning to `Cc1ccccc1N/N=C/c1ccc(N2CCOCC2)cc1`, the Potency was 50.1 µM (active). Consider `CCOC(=O)c1ccc(CN(Cc2ccccc2)S(=O)(=O)c2ccc(Cl)cc2)cc1`, for which the “activity change, negative = inhibition” value is 45%. Still for that read-out and setting: the result for `COc1ccccc1CNc1ccc(-c2nc(-c3ccccc3C)no2)cc1[N+](=O)[O-]` reads -5.3%; that for `CC(=O)c1ccc(NS(=O)(=O)c2ccc(-c3cc(C)no3)s2)cc1`, -20.1%; that for `C/C(=N/NC(=O)C1COc2ccccc2O1)c1ccco1` (centres undefined), -5.63%.

With `Cc1ccc2c(c1)-c1c(cnn1CC(=O)Nc1ccccc1C#N)CO2`, the “activity change, negative = inhibition” value was -9.82%.

The values above are taken from PubChem BioAssay AID504339 (National Center for Advancing Translational Sciences (NCATS), 2011).
